High-throughput results (PubChem)
This is a sample that favours compounds with a hit; in the whole collection about 32% have one here.
PostGolgi ctrl = inhibits growth of the yeast control strain. efflux-deficient yeast background strain, growth absorbance A615, 16 h. inhibition, % at 10 µM. 5% of 98,000 active. AID 738
CYP2C9 inh = blocks human cytochrome P450 2C9 | inhibition, % at 5 µM | 20% of 96,000 active | P11712 | CYP2C9 Supersomes, luciferin-H conversion, luminescence;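 active means blocking of liver enzyme CYP2C9 beyond about 50% at 5 µM, limit read from the data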
Target sequence (P11712 whole entry, looked up): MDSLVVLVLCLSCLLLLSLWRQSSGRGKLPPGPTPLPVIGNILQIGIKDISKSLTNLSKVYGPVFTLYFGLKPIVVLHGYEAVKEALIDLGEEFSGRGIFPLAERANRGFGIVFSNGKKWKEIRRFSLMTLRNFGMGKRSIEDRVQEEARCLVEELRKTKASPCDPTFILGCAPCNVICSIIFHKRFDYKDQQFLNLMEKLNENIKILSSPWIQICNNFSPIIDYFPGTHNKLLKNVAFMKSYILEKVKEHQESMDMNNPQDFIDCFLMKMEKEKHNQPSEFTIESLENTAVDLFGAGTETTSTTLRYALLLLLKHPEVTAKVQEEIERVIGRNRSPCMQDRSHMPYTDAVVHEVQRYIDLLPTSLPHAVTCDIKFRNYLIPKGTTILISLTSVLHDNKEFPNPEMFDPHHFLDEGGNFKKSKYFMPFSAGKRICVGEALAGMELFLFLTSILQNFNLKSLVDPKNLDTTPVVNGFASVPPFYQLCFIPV
CYP2C19 inhib = blocks human cytochrome P450 2C19 | CYP2C19 Supersomes, luciferin-H EGE luminescence, 30 min | P33261 | inhibition, % at 5 µM | 21% of 96,000 active | AID 778;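 active means CYP2C19 inhibition above a set limit at 5 µM in the primary screen, cut at about 50% in these data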;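 further: plate controls were negative control wells for no effect and 2.5 mM tranylcypromine positive control for full effect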
CYP2C9 act = increases human cytochrome P450 2C9 activity; 1.4% of 96,000 active; activation factor at 5 µM; recombinant CYP2C9, luciferin-H conversion, luminescence; hits give high values; factor 1 = untreated enzyme, 0 = blocked; P11712;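 active means activation factor of 2 or more for CYP2C9 at a 5 µM dose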;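 further: 0 = sulfaphenazole-blocked wells and 1 = vehicle-only wells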
CYP2C19 act = activators of human cytochrome P450 2C19; P33261; recombinant CYP2C19, luciferin-H EGE luminescence; hits give high values; 0 = fully inhibited enzyme, 1 = untreated enzyme; activation factor at 5 µM; 96,000 tested, under 10 active; AID 1025;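 active means activation factor of at least 2 at 5 µM in the primary screen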;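 further: 0 = wells with 2.5 mM tranylcypromine and 1 = vehicle-only wells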
PostGolgi yeast = growth inhibition of a yeast mutant, post-Golgi transport screen. post-Golgi transport phenotypic cell assay. inhibition, % at 10 µM. 0.9% of 98,000 active. AID 739;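 further: yeast cells grown in 1536-well plates; yeast grown about 18 h at 30C before absorbance read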
* hit, by the source's call; . = not tested or not shown. Unless noted, no stated cut-off is given here; in the data, active means inhibition above about 30%; inactive means the rest.

SMILES	PostGolgi ctrl	CYP2C9 inh	CYP2C19 inhib	CYP2C9 act	CYP2C19 act	PostGolgi yeast
O=C1C(=O)c2c(C(=O)c3ccccc3)coc2-c2ccccc21	45*	95*	82*	0.1	0.2	59*
O=C(NC1CCCCC1)C(c1ccccc1)N1CCC2(CC1)OCCO2 (stereo not drawn)	0	20	26	0.8	0.7	25
COc1cc(OC)cc(-c2nnc(SCC(=O)N3CCCc4ccccc43)o2)c1	-9	20	92*	0.8	0.1	-5
CC1CC(C)CN(c2nc3c(c(=O)n(C)c(=O)n3C)n2C)C1 (stereo not drawn)	-3	-1	2	1	1	-2
CCOC(=O)N1CCC(NC(=O)C(NC(=O)C2CCCCC2)C(C)C)CC1 (stereo not drawn)	.	-9	-3	1.1	1	.
O=C(N/N=C/c1ccc(O)cc1)c1csc2ccccc12	-3	-199	19	3*	0.8	-12
CCOC(=O)N1CCN(C(=O)c2ccc(N(Cc3ccccc3)S(C)(=O)=O)cc2)CC1	27	90*	68*	0.1	0.3	2
O=C(NC1CCCCC1)c1ccc(S(=O)(=O)NCc2cccnc2)cc1	-7	24	1	0.8	1	8
COC(=O)c1coc(-c2ccc(OC)cc2)c1C(=O)OC	11	19	63*	0.8	0.4	-5
CC(C)C(=O)Nc1ccc2c(c1)C(=O)N(CCC(=O)O)C2=O	-5	-4	-5	1	1	8
O=S(=O)(c1cccc2cccnc12)N1CCOCC1	-2	-301	39	4*	0.6	20
CC12CCC(C(=O)NCC3CCCO3)(OC1=O)C2(C)C (stereo not drawn)	4	-4	-8	1	1.1	-2
Cc1ccc(NC(=O)CSCC(=O)Nc2ccc(N3CCOCC3)c(Cl)c2)cc1	0	46	25	0.5	0.8	-10
CCN1/C(=C/c2ccc3cccc(C)c3[n+]2CC)Sc2ccccc21	98*	24	2	0.8	1	1
CCSc1nnc(NC(=O)C2CCCN(S(=O)(=O)c3cnc[nH]3)C2)s1 (stereo not drawn)	16	74*	25	0.3	0.8	-2
CC1(C)Oc2ccc(C(=O)NC3CCCC3)cc2N(CC(=O)NC2CCCCC2)C1=O	0	82*	34	0.2	0.7	-1
Nc1c(C(=O)NCc2ccco2)nnn1CC(=O)Nc1ccccc1	4	18	3	0.8	1	3
CCCn1c(-c2ccc(OC)cc2)nc2ccccc21	17	10	11	0.9	0.9	8
O=C(c1cn(-c2ccccc2)nc1-c1ccc(Cl)s1)N1CCOCC1	29	2	12	1	0.9	-5
c1ccc2c(c1)ncn2CCC1CCCCC1	80*	58*	92*	0.4	0.1	-1
CCOC(=O)C1=C(CNCc2ccccc2Cl)NC(=O)NC1c1ccc2c(c1)OCO2 (stereo not drawn)	39*	26	28	0.7	0.7	-7
Cc1ccc(CCNC(=O)CN2C(=O)COc3ccccc32)cc1	14	59*	89*	0.4	0.1	-5
Cc1sc(NC(=O)c2cccc([N+](=O)[O-])c2)c(C(N)=O)c1-c1ccc(C(C)(C)C)cc1	13	44	-6	0.6	1.1	-8
Cc1nc(CS(=O)(=O)c2ccccc2)cc(Sc2ccccc2Cl)n1	2	49	47	0.5	0.5	24
CCOC(=O)CN1C(=O)SC(CC(=O)Nc2nccs2)C1=O (stereo not drawn)	14	35	27	0.7	0.7	-6
SMILES	PostGolgi ctrl	CYP2C9 inh	CYP2C19 inhib	CYP2C9 act	CYP2C19 act	PostGolgi yeast
CC(=O)N1CCC(O)(c2cccc(C(F)(F)F)c2)CC1	20	10	28	0.9	0.7	3
Cc1ccc(C(=O)O/N=C/c2c(C(F)(F)F)nn(C)c2Sc2ccc(Cl)cc2)cc1	6	80*	23	0.2	0.8	19
CC1(C)CC(=O)CC(C2(O)C(=O)N(Cc3ccccc3)c3ccccc32)O1 (stereo not drawn)	-2	1	17	1	0.8	1
CCn1c(SCC(=O)N(Cc2ccccc2)C2CCS(=O)(=O)C2)nc2ccccc2c1=O (stereo not drawn)	-1	95*	81*	0	0.2	9
COC(=O)c1nc2cc3c(cc2c(C)c1C(=O)OC)OCO3	25	9	8	0.9	0.9	-2
O=C(Nc1ncn[nH]1)c1c(Cl)ccc(Cl)c1Cl	12	-37	88*	1.4	0.1	0
